Experimental data published in PubChem BioAssay (NCI).
This is part of a sample that, as a whole, favours compounds with a hit. Of some 83,000 tested, about 20% had one in any assay.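 Treatment: one concentration, 48 hours, 96-well format. Scoring: percent growth, with anything below 10 considered active.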 Values without a mark were called inactive. Active and inactive are the calls of the source.

Each compound was assayed on NCI-H226 lung (assay: NCI-60 one-dose screen, 48 h (100 = growth as untreated, 0 = no growth, -100 = all killed)). Settings: 10 µM unless noted.

SMILES | growth
Cc1nn(-c2ccccc2)c2c1oc(=O)c1cc(Cl)ccc12 | 96.3%
CCC1=C(c2ccc(OC)cc2)C(C)(C)Oc2c1ccc(O)c2CN1CCCC1 | 29%
O=C(NCCc1ccccc1)C1CCC(=O)N1Cc1ccc(Br)cc1 (centres undefined) | 95.1%
N#Cc1ccc(NC(=O)Nc2ccc(Oc3ccc(NC(=O)Nc4ccc(C#N)cc4)cc3)cc2)cc1 | 42.5%
COc1ccc2c(c1)C(=O)c1c-2c(OCCN(C)C)nc2cc(OC)ccc12 | -25.7% (active)
O=C(Nc1cccc([N+](=O)[O-])c1)c1cccc(C(=O)Nc2cccc([N+](=O)[O-])c2)c1 | 71%
CCCCCCCCCCCCCCCCCC1=NC(C)(C)CN1CCO | 17.6%
COc1ccc(OC)c(NC(=O)c2cc3oc4ccccc4c3cc2O)c1 | 90.7%
CN1C(=O)/C(=C/c2nc(-c3cccc(F)c3)n3ccccc23)c2ccccc21 | 84.4%
O=C(CN1CCCCC1)Sc1nnc2sc3ccccc3n12 | 84.9%
C[C@]12CC[C@@H]3c4ccc(O)c([N+](=O)[O-])c4CC[C@H]3[C@@H]1CC[C@@H]2NS(=O)(=O)c1cccc(Br)c1 | 62.4%
Cc1ccsc1/C=C/C1=NCCCN1C | 100%
CCCCCCCCCCSc1ncnc2nc[nH]c12 | 67.4%
C[n+]1c2ccccc2c(NC2CCNCC2)c2[nH]c3ccccc3c21 | 6.63% (active)
COc1cccc2c1O/C(=C\c1c([N+](=O)[O-])ncn1C)C2=O | 96.9%
CC[C@@H]1OC(=O)[C@H](C)[C@@H](O[C@H]2C[C@@](C)(OC)[C@@H](O)[C@H](C)O2)[C@H](C)[C@@H](O[C@@H]2O[C@H](C)C[C@H](N(C)C)[C@H]2O)[C@](C)(O)C[C@@H](C)[C@@H]2N[C@@H](COCCOC)O[C@H]([C@H]2C)[C@]1(C)O | 110%
O=C1C[C@@H]2/C(=C(O)\C=C\c3ccccc3)C(=O)C=C[C@@H]2O1 | 39.9%
Cc1cc2c(cc1[N+](=O)[O-])NC(CNC(C)C)CC2 (centres undefined) | 93.6%
CCCCN(CCCC)CCCOC(=O)c1ccc(N)cc1 | 76.8%
C=C(C[C@](O)(C(=O)/C=C/c1ccc(Cl)cc1)C(=O)OC)c1ccccc1 | 89.7%
CCN1C[C@@H](C)n2c(c(O)c3c(=O)n(Cc4ccc(F)c(Cl)c4)nc(C(=O)NC)c32)C1=O | 26.4%
Cc1nnc(Nc2ccc(NC(=O)Nc3ccc(Cl)cc3)cc2)c2ccccc12 | 71.9%

The compounds below were run on NCI-H322M lung in the same assay as above. Settings: 10 µM unless noted.

SMILES | growth
COc1ccc(C2CC(c3ccc(OC)c(OC)c3)=NN2C(=O)c2cc(OC)c(OC)c(OC)c2)c(OC)c1 (centres undefined) | 94.8%
CCOC(=O)c1c2c(c(C)n1Cc1ccc(OC)cc1)-c1nc(N)ncc1CC2 | 113%
O=C1N(C2CCCCC2)C(=O)N1C1CCCCC1 | 35.2%
O=c1ccn(C2OC(CO)C(O)C2F)c(=O)[nH]1 (centres undefined) | 117%
CCCn1cnc2c1c(=O)n(CCCCC(C)=O)c(=O)n2C | 97.4%
CCCCc1nc(Cl)c(CO)n1Cc1ccc(-c2ccccc2-c2nn[nH]n2)cc1 | 97.1%
COc1ccc(C2CC(c3cccc(Nc4ccnc5cc(Cl)ccc45)c3)=NN2C=O)cc1 (centres undefined) | 62.5%
O=c1c(O)cccn1CCCNCCCN(CCCn1cccc(O)c1=O)CCCn1cccc(O)c1=O | 94.5%
COc1ccc2nc(-c3ccc(-n4cncc4-c4ccc(OC)c(N)c4)cc3)sc2c1 | 95.3%
Cc1cc(NC(=O)Nc2cc(Cl)ccc2C)no1 | 146%
O=C1NCN(c2ccccc2)C12CCN(CCCC(c1ccc(F)cc1)c1ccc(F)cc1)CC2 | 60.4%
CCC(O)C(C)(C)C (centres undefined) | 127%
COc1ncc(-c2ccc3nccc(C#CCN4CCN(S(C)(=O)=O)CC4)c3c2)cc1NS(=O)(=O)c1ccc(F)cc1F | -11.8% (active)
O=C(Nc1ccc(Cl)cc1)c1cc2c(cc1O)[nH]c1ccccc12 | 26.9%
O=C1c2ccccc2C(=O)c2c1cccc2-n1nnc2ccccc21 | 118%
Cc1nn(-c2ccccc2)c2c1oc(=O)c1cc(Cl)ccc12 | 90.5%
CCC1=C(c2ccc(OC)cc2)C(C)(C)Oc2c1ccc(O)c2CN1CCCC1 | 47.7%
O=C(NCCc1ccccc1)C1CCC(=O)N1Cc1ccc(Br)cc1 (centres undefined) | 101%
N#Cc1ccc(NC(=O)Nc2ccc(Oc3ccc(NC(=O)Nc4ccc(C#N)cc4)cc3)cc2)cc1 | 61.8%

SMILES | growth
COc1ccc2c(c1)C(=O)c1c-2c(OCCN(C)C)nc2cc(OC)ccc12 | 19.7%
O=C(Nc1cccc([N+](=O)[O-])c1)c1cccc(C(=O)Nc2cccc([N+](=O)[O-])c2)c1 | 77.1%
CCCCCCCCCCCCCCCCCC1=NC(C)(C)CN1CCO | 59.8%
COc1ccc(OC)c(NC(=O)c2cc3oc4ccccc4c3cc2O)c1 | 101%
CN1C(=O)/C(=C/c2nc(-c3cccc(F)c3)n3ccccc23)c2ccccc21 | 80.8%
O=C(CN1CCCCC1)Sc1nnc2sc3ccccc3n12 | 111%
C[C@]12CC[C@@H]3c4ccc(O)c([N+](=O)[O-])c4CC[C@H]3[C@@H]1CC[C@@H]2NS(=O)(=O)c1cccc(Br)c1 | 53.8%
Cc1ccsc1/C=C/C1=NCCCN1C | 102%
CCCCCCCCCCSc1ncnc2nc[nH]c12 | 88.5%
C[n+]1c2ccccc2c(NC2CCNCC2)c2[nH]c3ccccc3c21 | -38.2% (active)
COc1cccc2c1O/C(=C\c1c([N+](=O)[O-])ncn1C)C2=O | 84.7%
CC[C@@H]1OC(=O)[C@H](C)[C@@H](O[C@H]2C[C@@](C)(OC)[C@@H](O)[C@H](C)O2)[C@H](C)[C@@H](O[C@@H]2O[C@H](C)C[C@H](N(C)C)[C@H]2O)[C@](C)(O)C[C@@H](C)[C@@H]2N[C@@H](COCCOC)O[C@H]([C@H]2C)[C@]1(C)O | 96%
O=C1C[C@@H]2/C(=C(O)\C=C\c3ccccc3)C(=O)C=C[C@@H]2O1 | 26.1%
Cc1cc2c(cc1[N+](=O)[O-])NC(CNC(C)C)CC2 (centres undefined) | 113%
CCCCN(CCCC)CCCOC(=O)c1ccc(N)cc1 | 98.2%
C=C(C[C@](O)(C(=O)/C=C/c1ccc(Cl)cc1)C(=O)OC)c1ccccc1 | 90.3%
CCN1C[C@@H](C)n2c(c(O)c3c(=O)n(Cc4ccc(F)c(Cl)c4)nc(C(=O)NC)c32)C1=O | 18.4%
Cc1nnc(Nc2ccc(NC(=O)Nc3ccc(Cl)cc3)cc2)c2ccccc12 | 47.8%
